Several values for one entry are separate records, joined by “and”; a condition that tells them apart may be missing. Equal values may be shown once. Records with an inconclusive call do not appear. Some structures have more than one record in an assay (separate samples or runs), and their calls can disagree. Activity calls are given as the source filed them. Unless noted, the call rests on the fitted dose curve; in most records, active means well fitted curve in the direction sought with a large enough effect in the repeat runs; inconclusive means weak or mixed curves; inactive means no such curve, though single readings can be large; an effect the other way counts as inactive or inconclusive.

Assay [1] concerns the target Progesterone receptor (Homo sapiens) (UniProt P06401). The experiment in a line: qHTS assay to identify small molecule agonists of the progesterone receptor (PR) signaling pathway (AID 1346784; calls by dose curve; further: nearly all actives have a fitted effect of over 30% in size). In short, it runs like this: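 Fluorescence from LiveBLAzer B/G FRET substrate cleavage (2 hr, RT) reported PR activation in PR-UAS-bla HEK 293T cells treated 16 hr at 37C/5% CO2 with compounds; medium contained 2% charcoal-stripped FBS.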
Background: In qHTS, concentration-response curves come from the screen itself.

Assay [2] can be described thus: qHTS assay to identify small molecule antagonists of the progesterone receptor (PR) signaling pathway - cell viability counter screen (AID 1346798). Further: nearly all actives have a fitted effect of over 50% in size. Further: potency means the concentration at half of the fitted maximal effect. On activity change, negative = cytotoxicity: series mostly up to about 92 µM. In short, it runs like this: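 CellTiter-Glo luminescence; PR-UAS-bla HEK293T, 3,000 cells/well; compound + R5020, 16 hr, 37C/5% CO2; 30 min RT before read.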
Assay [3] in a line: qHTS assay to identify small molecule agonists of the progesterone receptor (PR) signaling pathway - cell viability counter screen (AID 1346799; calls by dose curve; further: nearly all actives have a fitted effect of over 45% in size; further: potency means the concentration at half of the fitted maximal effect). In short, it runs like this:
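In parallel with the beta-lactamase readout, cytotoxicity toward PR-UAS-bla HEK293T cells was measured by CellTiter-Glo luminescence following 16 hr compound incubation in 2% charcoal-stripped FBS medium.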

Assay [4] in a line: qHTS assay to identify small molecule antagonists of the TGF-beta/Smad signaling pathway - cell viability counter screen (AID 1346824). Further: nearly all actives have a fitted effect of over 50% in size. Further: potency means the concentration at half of the fitted maximal effect. In short, it runs like this: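 Cytotoxicity counter-screen run in the same wells as the beta-lactamase Smad reporter read: CellTiter-Glo luminescence after 30 min at room temperature. HEK 293T SBE-bla cells had 5 hr compound exposure at 37 C with TGF-beta1 (0.25 ng/mL stock).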

The nature of assay [5]: qHTS assay to identify small molecule agonists of the TGF-beta/Smad signaling pathway - cell viability counter screen (AID 1346829). Further: nearly all actives have a fitted effect of over 45% in size. Further: potency means the concentration at half of the fitted maximal effect. On activity change, negative = cytotoxicity: top concentration of the series differs between compounds. In short, it runs like this:
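Cytotoxicity counter screen: CellTiter-Glo luminescence (30 min, room temperature) measured in the SBE-bla HEK 293T reporter wells after 5 hr compound treatment at 37 C and the 2 hr substrate step.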

The nature of assay [6]: qHTS assay to identify small molecule agonists of the TGF-beta/Smad signaling pathway (AID 1346859; active means well fitted activation curve with a large enough effect in the signal ratio in the repeat runs, not every such curve was filed as active; the % refers to the signal ratio; further: series mostly up to about 77 µM). The essentials:
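After overnight seeding, SBE-bla HEK 293T cells are dosed with compounds in DMSO and kept 5 hr at 37 C, 5% CO2. LiveBLAzer-type FRET substrate is then applied for 2 hr at room temperature.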

The target of assay [7] is Thyrotropin-releasing hormone receptor (Homo sapiens) (UniProt P34981). The experiment in a line: qHTS assay to identify small molecule antagonists of the thyrotropin-releasing hormone receptor (TRHR) signaling pathway (AID 1346877; active means well fitted inhibition curve with a large enough effect in the repeat runs, not every such curve was filed as active; further: potency means the concentration at half of the fitted maximal effect; on activity, negative = inhibition: series mostly up to about 51 µM). In short, it runs like this: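 Human TRHR in HEK293 cells; inhibition of the intracellular calcium rise triggered by 1 nM TRH was followed by fluorescence over 3 min. Compounds were run at 15 concentrations, three replicates each.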
Chain of Thyrotropin-releasing hormone receptor (Homo sapiens) (P34981 whole entry, looked up): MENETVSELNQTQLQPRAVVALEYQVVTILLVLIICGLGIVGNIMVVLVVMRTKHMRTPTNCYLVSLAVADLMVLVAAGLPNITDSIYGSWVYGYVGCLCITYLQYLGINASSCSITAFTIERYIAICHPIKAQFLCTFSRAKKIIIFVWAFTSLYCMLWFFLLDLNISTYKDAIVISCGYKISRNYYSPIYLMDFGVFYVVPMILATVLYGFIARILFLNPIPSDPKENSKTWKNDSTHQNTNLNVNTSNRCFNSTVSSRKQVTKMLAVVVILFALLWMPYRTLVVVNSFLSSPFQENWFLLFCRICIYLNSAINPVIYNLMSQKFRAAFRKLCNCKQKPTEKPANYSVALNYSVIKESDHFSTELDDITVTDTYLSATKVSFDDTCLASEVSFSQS

For assay [8] the target is unchanged. Put plainly: qHTS assay to identify small molecule agonists of the thyrotropin-releasing hormone receptor (TRHR) signaling pathway (AID 1346891; calls by dose curve; further: potency means the concentration at half of the fitted maximal effect;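 on activation: HEK293 cells expressing TRHR with calcium dye readout; series mostly up to about 58 µM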). The essentials:
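Compounds were tested as agonists at 15 concentrations, in triplicate, on TRHR-Hek293 cells; calcium-sensitive dye fluorescence was recorded for 3 min following addition.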

Assay [9] in a line: Human pregnane X receptor (PXR) small molecule agonists, qHTS cell viability counter screen (AID 1346977). Further: nearly all actives have a fitted effect of over 50% in size. Further: potency means the concentration at half of the fitted maximal effect. In short, it runs like this:
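Viability counter screen: CellTiter-Fluor signal in PXR-Luc HepG2 cells, 24hr compound exposure, 37C, 5% CO2.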

The nature of assay [10]: Caspase-3/7 induction in HepG2 cells by small molecules, qHTS assay (AID 1346978). Further: nearly all actives have a fitted effect of over 15% in size. Further: potency means the concentration at half of the fitted maximal effect. The essentials: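 Caspase-3/7 induction was measured by Caspase-Glo 3/7 luminescence (30 min, room temperature) after a 17 hr compound exposure of wild-type HepG2 cells seeded at 2,000 per well and pre-incubated 5 hr.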
The nature of assay [11]: Caspase-3/7 induction in CHO-K1 cells by small molecules, qHTS assay (AID 1346980). Further: nearly all actives have a fitted effect of over 15% in size. Further: potency means the concentration at half of the fitted maximal effect. The essentials:
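Luminescent Caspase-Glo 3/7 read (30min, room temperature) quantified apoptosis induction. Cells were wild-type CHO-K1, treated with compound for 17hr at 37 C and 5% CO2.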

A short description of assay [12]: Caspase-3/7 induction in HepG2 cells by small molecules, qHTS cell viability counter screen (AID 1346981). Further: nearly all actives have a fitted effect of over 30% in size. Further: potency means the concentration at half of the fitted maximal effect. On activity change, negative = cytotoxicity: series mostly up to about 92 µM. The essentials:
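The parent HepG2 line is plated at 2,000 cells per well and rested 5 hr before compound pinning from DMSO stocks. Following a 16-hr treatment at 37 C, a fluorogenic live-cell substrate (CellTiter-Fluor) reports viability after 1 hr.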

The target in assay [13] is Nuclear receptor subfamily 1 group I member 2 (Rattus norvegicus) (UniProt Q9R1A7). The experiment in a line: Rat pregnane X receptor (rPXR) activation by small molecules, qHTS assay (AID 1346983). Further: nearly all actives have a fitted effect of over 20% in size. To be noted: rPXR luciferase reporter cells, One-Glo luminescence, 24 h; max activation: stronger effect = higher value. The essentials:
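Luminescent readout (One-Glo luciferase, 30 min room temperature) followed 24 hr compound treatment at 37 C of rPXR cells plated 2,000 per well and preincubated 5hr; qHTS format with compounds delivered in DMSO.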

Assay [14] in a line: Caspase-3/7 induction in CHO-K1 cells by small molecules, qHTS cell viability counter screen (AID 1346979). Further: nearly all actives have a fitted effect of over 35% in size. Further: potency means the concentration at half of the fitted maximal effect. The essentials: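 Viability readout by fluorescence (CellTiter-Fluor) on wild-type CHO-K1 cells exposed for 16hr at 37C and 5% CO2 to compounds delivered in DMSO; reagent incubated 1hr before reading.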
In assay [15] the target is Nuclear receptor subfamily 1 group I member 2 (Homo sapiens) (UniProt O75469). Put plainly: Human pregnane X receptor (PXR) small molecule agonists, qHTS assay (AID 1346982). Further: nearly all actives have a fitted effect of over 35% in size. Further: potency means the concentration at half of the fitted maximal effect. The essentials: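 After plating in 5% charcoal-stripped FBS and a 5 hr rest, PXR-Luc HepG2 cells received compounds in DMSO. Following 24 hr at 37 C, ONE-Glo was added and light output read.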
Chain of Nuclear receptor subfamily 1 group I member 2 (Homo sapiens) (O75469 whole entry, looked up): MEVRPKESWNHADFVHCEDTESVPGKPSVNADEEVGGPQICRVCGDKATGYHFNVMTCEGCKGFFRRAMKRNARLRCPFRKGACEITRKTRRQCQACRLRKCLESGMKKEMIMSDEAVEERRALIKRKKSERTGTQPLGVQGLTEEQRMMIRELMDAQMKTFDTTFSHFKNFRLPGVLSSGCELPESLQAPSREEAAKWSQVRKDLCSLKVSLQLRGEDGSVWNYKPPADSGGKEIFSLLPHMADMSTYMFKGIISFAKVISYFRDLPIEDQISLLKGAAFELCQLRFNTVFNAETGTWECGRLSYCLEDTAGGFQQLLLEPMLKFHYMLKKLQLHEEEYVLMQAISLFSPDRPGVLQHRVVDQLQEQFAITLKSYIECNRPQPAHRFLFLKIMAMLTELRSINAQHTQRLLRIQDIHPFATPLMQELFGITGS
Assay [16] has as its target Cytochrome P450 2D6 (Homo sapiens) (UniProt P10635). The experiment in a line: Cytochrome P450 Family 2 Subfamily D Member 6 (CYP2D6) small molecule antagonists: luciferase reporter qHTS assay (AID 1671196). Further: nearly all actives have a fitted effect of over 50% in size. Further: potency means the concentration at half of the fitted maximal effect. In short, it runs like this: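 Quantitative HTS of Tox21 chemicals against CYP2D6 using a luminescent proluciferin substrate. After NADPH addition, 1 h room-temperature reaction; luminescence recorded 20 min post detection reagent.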

Assay [17] deals with Cytochrome P450 2C19 (Homo sapiens) (UniProt P33261). The experiment in a line: Cytochrome P450 Family 2 Subfamily C Member 19 (CYP2C19) small molecule antagonists: luciferase reporter qHTS assay (AID 1671197). Further: nearly all actives have a fitted effect of over 65% in size. Further: potency means the concentration at half of the fitted maximal effect. In short, it runs like this:
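Luminescent readout of CYP2C19 activity: luciferin product detected 20 min after adding detection reagent. Before that, compound and enzyme-substrate mix preincubated 10 min at room temperature; NADPH-regenerating system started a 1 h, 37C reaction. Ketoconazole as positive control.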
Background: A reporter such as luciferase makes a cellular process visible.

Assay [18] deals with Nuclear receptor subfamily 1 group I member 2 (Homo sapiens) (UniProt O75469). The experiment in a line: Human pregnane X receptor (PXR) activation by small molecules, qHTS assay (AID 1346985). Further: nearly all actives have a fitted effect of over 40% in size. The essentials:
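DPX-2 cells (HepG2 co-transfected with a PXR response element and a CYP3A4-promoter luciferase construct) were seeded at 2,000 per well, rested 5 hr at 37C, then exposed to DMSO-dissolved compounds for 24 hr. Activation was read as luciferase luminescence.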

Assay [19] shares this target. Put plainly: CYP3A4 induction through human pregnane X receptor (PXR) by small molecules, qHTS assay (AID 1346984). Further: nearly all actives have a fitted effect of over 40% in size. The essentials: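 Human PXR activation is tracked via CYP3A4 promoter-luciferase in DPX-2 (HepG2) cells. Compounds treat cells for 24hr at 37C, and luminescence is read after One-Glo.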
On the % scale 0 is the no-effect control and ±100 the full control effect.

Chain of Cytochrome P450 2D6 (Homo sapiens) (P10635 whole entry, looked up): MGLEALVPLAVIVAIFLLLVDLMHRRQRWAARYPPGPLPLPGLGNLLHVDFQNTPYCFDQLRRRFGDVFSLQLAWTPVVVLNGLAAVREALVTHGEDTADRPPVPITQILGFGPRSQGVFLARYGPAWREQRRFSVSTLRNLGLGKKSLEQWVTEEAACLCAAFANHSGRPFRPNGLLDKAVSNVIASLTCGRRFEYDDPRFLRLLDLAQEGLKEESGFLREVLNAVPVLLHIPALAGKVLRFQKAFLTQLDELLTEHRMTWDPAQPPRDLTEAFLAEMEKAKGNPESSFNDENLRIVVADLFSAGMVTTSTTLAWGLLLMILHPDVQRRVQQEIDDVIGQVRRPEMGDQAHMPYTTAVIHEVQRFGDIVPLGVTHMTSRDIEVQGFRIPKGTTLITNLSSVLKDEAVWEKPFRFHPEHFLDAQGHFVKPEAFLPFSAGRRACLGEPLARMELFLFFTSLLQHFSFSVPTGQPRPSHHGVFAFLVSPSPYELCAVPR
Chain of Cytochrome P450 2C19 (Homo sapiens) (P33261 whole entry, looked up): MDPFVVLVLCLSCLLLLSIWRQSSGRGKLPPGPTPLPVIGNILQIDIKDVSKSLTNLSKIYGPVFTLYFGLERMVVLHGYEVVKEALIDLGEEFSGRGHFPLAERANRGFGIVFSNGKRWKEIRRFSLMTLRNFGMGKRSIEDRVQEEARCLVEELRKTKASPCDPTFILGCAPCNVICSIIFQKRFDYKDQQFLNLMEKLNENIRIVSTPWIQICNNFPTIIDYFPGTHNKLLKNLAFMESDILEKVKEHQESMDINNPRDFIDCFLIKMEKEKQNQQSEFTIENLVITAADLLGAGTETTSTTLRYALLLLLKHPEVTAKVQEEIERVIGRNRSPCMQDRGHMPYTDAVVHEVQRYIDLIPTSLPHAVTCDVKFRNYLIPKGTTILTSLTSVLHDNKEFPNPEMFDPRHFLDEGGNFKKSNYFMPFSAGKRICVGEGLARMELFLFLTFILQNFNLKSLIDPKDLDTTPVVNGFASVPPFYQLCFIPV
Chain of Progesterone receptor (Homo sapiens) (P06401 whole entry, looked up): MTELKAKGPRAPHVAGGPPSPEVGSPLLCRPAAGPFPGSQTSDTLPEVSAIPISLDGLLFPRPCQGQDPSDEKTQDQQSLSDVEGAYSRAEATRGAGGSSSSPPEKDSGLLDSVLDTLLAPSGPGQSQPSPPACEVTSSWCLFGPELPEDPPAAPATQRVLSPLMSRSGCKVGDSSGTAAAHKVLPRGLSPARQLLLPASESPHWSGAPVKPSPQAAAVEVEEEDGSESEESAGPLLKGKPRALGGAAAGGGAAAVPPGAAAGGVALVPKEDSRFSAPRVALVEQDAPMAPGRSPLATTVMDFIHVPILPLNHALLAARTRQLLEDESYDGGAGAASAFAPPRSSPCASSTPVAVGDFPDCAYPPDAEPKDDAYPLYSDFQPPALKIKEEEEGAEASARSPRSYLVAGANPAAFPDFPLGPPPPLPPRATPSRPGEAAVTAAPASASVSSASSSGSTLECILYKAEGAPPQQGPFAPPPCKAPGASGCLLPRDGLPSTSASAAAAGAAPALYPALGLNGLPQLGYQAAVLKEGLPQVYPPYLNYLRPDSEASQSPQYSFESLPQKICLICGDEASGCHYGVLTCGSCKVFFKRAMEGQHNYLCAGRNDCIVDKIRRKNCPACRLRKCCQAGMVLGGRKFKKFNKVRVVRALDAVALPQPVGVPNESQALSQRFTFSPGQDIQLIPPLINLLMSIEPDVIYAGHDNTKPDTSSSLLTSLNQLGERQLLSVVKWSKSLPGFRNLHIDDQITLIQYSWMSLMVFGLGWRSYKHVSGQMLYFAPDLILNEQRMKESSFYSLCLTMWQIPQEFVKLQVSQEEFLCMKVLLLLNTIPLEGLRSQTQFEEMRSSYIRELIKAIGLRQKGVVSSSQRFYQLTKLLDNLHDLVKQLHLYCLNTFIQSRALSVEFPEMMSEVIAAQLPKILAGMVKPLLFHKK
Chain of Nuclear receptor subfamily 1 group I member 2 (Rattus norvegicus) (Q9R1A7 whole entry, looked up): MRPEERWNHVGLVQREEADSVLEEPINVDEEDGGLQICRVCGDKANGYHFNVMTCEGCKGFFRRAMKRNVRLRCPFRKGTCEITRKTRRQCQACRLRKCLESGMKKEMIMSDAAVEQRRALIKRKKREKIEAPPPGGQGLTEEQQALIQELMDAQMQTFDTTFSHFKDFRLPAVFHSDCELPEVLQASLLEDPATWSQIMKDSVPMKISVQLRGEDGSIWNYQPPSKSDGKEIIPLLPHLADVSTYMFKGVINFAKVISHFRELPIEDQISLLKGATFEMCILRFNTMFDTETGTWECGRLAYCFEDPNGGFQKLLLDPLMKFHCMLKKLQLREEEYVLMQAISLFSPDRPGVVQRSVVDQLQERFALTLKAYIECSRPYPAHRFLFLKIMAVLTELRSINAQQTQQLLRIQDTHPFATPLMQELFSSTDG

On to `O=C1NS(=O)(=O)c2ccccc21`, for which the Potency result in assay [1], in [2], in [3], in assay [4], in assay [5] and in assay [7] was “inactive” each time. Further, the Potency entry in assay [8], in assay [9], in assay [10], in assay [11] and in [12] was “inactive” each time. Moreover, the result in [6] was inactive. Besides, the max activation in assay [13] was -1.81% (inactive).

As for `COc1ccc2c(c1)c(CC(=O)O)c(C)n2C(=O)c1ccc(Cl)cc1`, the Potency result in [1], in assay [2], in assay [3], in assay [4], in assay [5] and in [9] was “inactive” each time. Besides, the Potency entry in assay [10], in [11], in assay [15] and in assay [17] was “inactive” in each case. Besides, the Potency in assay [14] is 61.5 µM (active); in assay [16], 35.8 µM (active) and inactive.

On to `Nc1ccc2c(c1)CN1C(=O)c3ccccc3C1=N2`, for which the activation in assay [1] was -0.634% [at 19 µM] (inactive). For the same compound, the activity change, negative = cytotoxicity in assay [2] was -15.2% [at 18.9 µM] (inactive); in assay [3] it was -25.1% [at 19 µM] (inactive). Also, the activity, negative = inhibition in assay [7] was -0.792% [at 10.5 µM] (inactive). In addition, the Potency is 8.27 µM (active) in [8], 0.073 µM (active) in assay [15], 6.01 µM (active) in assay [16] and 3.01 µM (active) in assay [17]. Also, the caspase activation in assay [10] is -14.3% [at 19 µM] (inactive). In addition, the caspase-3/7 activation in assay [11] was -7.02% [at 19 µM] (inactive).

Turning to `O=C(O)CC(O)C(=O)O` (stereo unspecified), the Potency entry in [2], in assay [3], in assay [4], in assay [5], in [7] and in [8] was “inactive” each time. Also, the Potency entry in assay [9], in assay [10], in assay [14], in assay [11], in [12] and in assay [16] was “inactive” in each case. The outcome in assay [6] and in assay [18] was inactive. Moreover, the max activation in assay [13] is -2.6% (inactive).

For `Nc1ccc(O)c([N+](=O)[O-])c1`, the Potency result in assay [4], in assay [5], in assay [7], in [8], in assay [10] and in assay [11] was “inactive” throughout. Also, the call in [6] was inactive. For the same compound, the Potency in [12] was 61.1 µM (active); in [17], 22.2 µM (active).

For the compound `Oc1ccccc1`, the Potency entry in assay [2], in assay [3], in assay [4], in assay [5], in assay [9] and in assay [10] was “inactive” throughout. The Potency result in [14], in assay [11] and in [12] was “inactive” each time. In assay [6], the call was inactive.

Take `C=C1CC[C@H](O)C/C1=C\C=C1/CCC[C@]2(C)[C@@H]([C@H](C)CCCC(C)C)CC[C@@H]12`: the Potency result in assay [4], in assay [5], in assay [7], in [8], in assay [9] and in assay [12] was “inactive” each time. Further, the Potency result in assay [19] and in [16] was “inactive” in each case. The outcome in [6] was inactive. Further, the Potency was 48.1 µM (active) in assay [14], 17.1 µM (active) in assay [15] and 35.3 µM (active) in [17]. Also, the max activation in assay [13] was 1.13% (inactive).

For `CCCCCCCCCCCC[N+](C)(C)Cc1ccccc1`, the Potency was 29.7 µM (active) and 33.5 µM (active) in assay [2]; 8.47 µM (active) and 8.36 µM (active) and 10.6 µM (active) in assay [3]; 48 µM (active) and 33.6 µM (active) and 23.9 µM (active) in assay [4]; 48 µM (active) and 29.9 µM (active) in assay [5]; 52.8 µM (active) in [9]; 67.3 µM (active) and 66.4 µM (active) in assay [10]. The Potency is 42.4 µM (active) and 33.3 µM (active) and 26.6 µM (active) in [14]; 67.3 µM (active) and 74.5 µM (active) and inactive in assay [12]; 984 nM (active) and 866 nM (active) and 219 nM (active) in assay [16]; 78.1 µM (active) and 34.5 µM (active) and 17.4 µM (active) in [17]. Moreover, in assay [6], the call was inactive. Also, the Potency result in assay [7], in assay [8] and in assay [11] was “inactive” each time.

On to `O=C1c2c(O)cccc2Cc2cccc(O)c21`, for which the Potency entry in [1], in assay [2], in [3], in assay [4], in assay [5] and in assay [9] was “inactive” in each case. The Potency result in [10], in assay [11], in [12], in assay [19], in [16] and in assay [17] was “inactive” throughout. Further, the outcome in [6] and in assay [18] was inactive. In [13], the max activation is -3.04% (inactive).

Take `CC/C(=C(\c1ccccc1)c1ccc(OCCN(C)C)cc1)c1ccccc1`: the Potency entry in assay [1] was “inactive”. Besides, the Potency in assay [5] was 55.3 µM (active) and inactive; in assay [7], 12.1 µM (active) and inactive; in assay [8] it was 15.6 µM (active) and inactive; in assay [9], 25.1 µM (active) [middle of 5 runs]; in [10], 27.5 µM (active) and 54.4 µM (active) and 61.1 µM (active); in [11], 24.5 µM (active) and inactive. Besides, the Potency in assay [12] was 61.1 µM (active) [middle of 4 runs]. Further, the compound was classed as inactive in [6]. The max activation in [13] was -0.827% (inactive).

The values are drawn from PubChem BioAssay (Tox21).
